High-throughput results as filed in PubChem BioAssay.
Many of the other results were omitted from the sample, so hits are more common in it than they were.
YopH PTP inh = blocks Yersinia enterocolitica YopH tyrosine phosphatase | fluorescence Ex485/Em525 | inhibition, % (test concentration not listed) | actives 0.16% (n = 140,000); in the data active = inhibition above about 50%
Mtb RmlCD inh = M. tuberculosis RmlC/RmlD inhibition | AID 1533 | RmlC+RmlD coupled enzyme assay, percent inhibition; primary screen in compound mixtures | actives 0.03% (n = 160,000) | inhibition, % at 3.6 µM | P9WH09+P9WH11; in the data active = inhibition mostly above about 34%, no sharp cut-off
Target sequence (P9WH09 whole entry, looked up): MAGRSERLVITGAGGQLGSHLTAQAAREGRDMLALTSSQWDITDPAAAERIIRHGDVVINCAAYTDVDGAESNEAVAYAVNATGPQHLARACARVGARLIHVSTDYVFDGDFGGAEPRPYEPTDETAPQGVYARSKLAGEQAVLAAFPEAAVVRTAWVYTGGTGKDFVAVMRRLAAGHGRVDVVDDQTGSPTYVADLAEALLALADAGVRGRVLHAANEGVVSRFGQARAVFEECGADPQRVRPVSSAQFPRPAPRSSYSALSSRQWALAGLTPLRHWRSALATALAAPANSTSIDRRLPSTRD
Target sequence (P9WH11 whole entry, looked up): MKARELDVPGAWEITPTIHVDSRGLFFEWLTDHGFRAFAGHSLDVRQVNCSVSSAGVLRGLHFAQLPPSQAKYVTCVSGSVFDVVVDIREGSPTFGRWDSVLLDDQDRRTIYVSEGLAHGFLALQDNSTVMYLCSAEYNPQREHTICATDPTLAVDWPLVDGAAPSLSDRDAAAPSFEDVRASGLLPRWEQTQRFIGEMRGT
Starred values were filed as active, the others as inactive.

For O=C(NC1(O)C(=O)c2ccccc2C1=O)c1ccccc1 the results were YopH PTP inh 102*.
`COc1ccc(/C=N/NC(N)=S)cc1OC(=O)c1cccc2ccccc12` gave YopH PTP inh -24.
For CCOC(=O)N1CCN(C(=O)COc2cc(=O)n(CC)c3ccccc23)CC1 the results were YopH PTP inh -30.
`Cc1noc(NS(=O)(=O)c2ccc(NC(=O)COc3ccc(Cl)cc3Cl)cc2)c1C` gave YopH PTP inh -31 and Mtb RmlCD inh 12.
For CS(=O)(=O)N(CC(=O)N1CCC(C(N)=O)CC1)c1cc(C(F)(F)F)ccc1Cl the results were Mtb RmlCD inh 8.
N#Cc1cnn2c(-c3ccccc3)ccnc12 was read as YopH PTP inh 0 and Mtb RmlCD inh 11.
Screening Cc1ccc(-n2nnnc2SCC(=O)Nc2sccc2C#N)cc1 returned YopH PTP inh -17 and Mtb RmlCD inh -8.
For CC[C@@H](CO)NC(=O)[C@@H]1C=C2c3cccc4c3c(cn4C)C[C@H]2N(C)C1 the results were YopH PTP inh 64*.
For [O-]/[N+](=C\c1ccc(OC(F)F)cc1)c1ccccc1 the results were YopH PTP inh 55* and Mtb RmlCD inh 5.
CC(C)OC(=O)C1C(=O)CC(C)(O)C(C(=O)OC(C)C)C1c1ccccc1 (centres undefined) was read as Mtb RmlCD inh 4.
Screening CCCCOC(=O)C1=C(C)NC2(O)c3ccccc3C(=O)C12O (centres undefined) returned YopH PTP inh 67* and Mtb RmlCD inh 10.
O=C(Nc1ccc(Cl)cc1)N1CCCN(c2ccc(C(F)(F)F)cc2[N+](=O)[O-])CC1 was read as Mtb RmlCD inh -6.
Cc1oc2c(c1C(=O)c1ccc(Cl)cc1)C(=O)C(=O)c1ccccc1-2 was read as YopH PTP inh 6 and Mtb RmlCD inh 10.
For O=C(N/N=C/C1CC2C=CC1C2)c1ccccc1O (centres undefined) the results were Mtb RmlCD inh 56.
`COC(=O)N(NC(=O)C(O)(CCC(C)C)CCC(C)C)c1ccccc1` gave YopH PTP inh 70*.
`Cc1ccc(-c2cc(=O)[nH]c3ccccc23)cc1` gave YopH PTP inh -43.
COc1ccc2cc(C(=O)Nc3ccc(Cl)cc3)sc(=O)c2c1OC was read as YopH PTP inh -16.
For CCCC(=O)Nc1cc(OC)c(OC)cc1C(=O)O the results were YopH PTP inh -29 and Mtb RmlCD inh -10.
Screening O=C(/C=C/c1ccc(O)cc1)c1ccccc1 returned Mtb RmlCD inh 17.
Cc1cc(C)c(NC(=O)COc2ccccc2C(=O)Nc2ccc3c(c2)oc2ccccc23)c(C)c1 was read as YopH PTP inh -13 and Mtb RmlCD inh 99*.
`CC(=O)c1cn(-c2ccc(Cl)cc2)c(=O)n(Cc2ccc(Br)cc2)c1=O` gave Mtb RmlCD inh -11.
Screening COc1ccc(NC(=S)NC2CCCCC2)cn1 returned Mtb RmlCD inh -4.
`CCn1nc(-c2ccccc2)nc2c(=O)n(C)c(=O)nc1-2` gave YopH PTP inh 102*.
Screening O=c1c(Cc2ccc(F)cc2)c(O)ccn1CCCn1ccnc1 returned Mtb RmlCD inh -10.
`CCCCn1c(N)c(N(CC)C(=O)CSc2nnnn2-c2cc(C)ccc2C)c(=O)[nH]c1=O` gave Mtb RmlCD inh 9.
COc1cc(SC)ccc1C(=O)Nc1nccs1 was read as Mtb RmlCD inh 11.
COc1ccc(N2C(=O)[C@@H]3[C@H](C2=O)[C@H]2c4ccccc4C=CN2[C@@H]3C(C)=O)cc1 was read as YopH PTP inh 61*.
For CCOC(=O)C(NC(=O)Nc1ccccc1)(OCC)C(F)(F)F (centres undefined) the results were YopH PTP inh 53*.
Screening Cc1ccc(S(=O)(=O)Oc2cc(N)c3c(n2)CCC3)cc1 returned Mtb RmlCD inh 7.
For C=CCN(c1ccccc1C(=O)O)S(=O)(=O)/C=C/c1ccccc1 the results were Mtb RmlCD inh 7.
Screening CN(c1nc(-c2ccc(Br)cc2)cs1)C1CCS(=O)(=O)C1 (centres undefined) returned Mtb RmlCD inh 5.
CCCC(=O)OCCNc1cc(SCc2ccco2)c2nonc2c1[N+](=O)[O-] was read as YopH PTP inh 37 and Mtb RmlCD inh 2.
For CC(=O)OCCCNc1cc(SCc2ccco2)c2nonc2c1[N+](=O)[O-] the results were YopH PTP inh 69* and Mtb RmlCD inh 2.
`COC(=O)CSc1nnc(CNC(=O)c2cccc(C)c2)n1-c1ccccc1OC` gave YopH PTP inh 76*.
Fc1ccc(-c2csc3[n+]2CCS3)cc1 was read as YopH PTP inh -9.
For COCCCNC(=O)CCCCCNS(=O)(=O)c1ccc(Br)cc1 the results were Mtb RmlCD inh -9.
Screening N#CC(C#N)=C1NC2(CCCCC2)Cc2ccccc21 returned Mtb RmlCD inh -1.
For COc1ccc(-c2cc(=NC(CC(C)C)C(=O)O)c3cc(C)ccc3o2)cc1 (centres undefined) the results were YopH PTP inh -10 and Mtb RmlCD inh -9.
For O=C1CC(N(O)c2ccccc2)C(=O)N1Cc1ccccc1 (centres undefined) the results were YopH PTP inh 57* and Mtb RmlCD inh -11.
CS(=O)(=O)N1N=C(c2cccs2)CC1c1ccc(Cl)o1 (centres undefined) was read as Mtb RmlCD inh -11.
Screening Cn1c(-c2ccccc2)cc(=O)c2ccccc21 returned YopH PTP inh -4.
Cc1onc(-c2c(Cl)cccc2Cl)c1C(=O)NCc1ccccn1 was read as YopH PTP inh -20 and Mtb RmlCD inh -5.
`O=C(Nc1nnc(C(F)(F)F)s1)c1ccc(N2C(=O)C3C4C=CC(C4)C3C2=O)cc1` (centres undefined) gave YopH PTP inh 98*.
For O=C(CSc1nc2nn(-c3ccccc3)c(=O)c-2c2n1CCCCC2)NCCCc1ccccc1 the results were Mtb RmlCD inh 8.
Screening C=CCc1cccc2cc(C(=O)Nc3ccc(F)cc3)c(=O)oc12 returned YopH PTP inh -43.
`CCOC(=O)N1CCN(C(=O)Cn2c(C)cc3ccccc3c2=O)CC1` gave YopH PTP inh 55* and Mtb RmlCD inh 2.
Cc1[nH]n(-c2ccccc2)c(=O)c1C(C[N+](=O)[O-])c1ccc(Cl)cc1 (centres undefined) was read as YopH PTP inh 76* and Mtb RmlCD inh 4.
`CCOC(=O)CCC(=O)Nc1ccc([N+](=O)[O-])cc1C` gave Mtb RmlCD inh 40.
For CCCCn1c(N)c(Sc2ccccc2)c(=O)[nH]c1=O the results were YopH PTP inh -31 and Mtb RmlCD inh 11.
Screening O=C1C=C(NCCN2CCOCC2)C(=O)c2cnccc21 returned YopH PTP inh 101*.
Screening CCCCn1c(N)c(NCCC(C)C)c(=O)[nH]c1=O returned YopH PTP inh 52* and Mtb RmlCD inh -3.
CN1CCN(c2ccc(C(=O)c3ccc(Br)cc3)cc2[N+](=O)[O-])CC1 was read as Mtb RmlCD inh 5.
Cc1oc2c(c1C(=O)O)C(=O)c1ccccc1C2=O was read as Mtb RmlCD inh -8.
`COc1ccccc1NC1=C(N2CCCCC2)C(=O)c2ccccc2C1=O` gave YopH PTP inh 90*.
For CCCCn1c(SCC(=O)NC2CC(C)(C)NC(C)(C)C2)nc2cc(S(N)(=O)=O)ccc21 the results were Mtb RmlCD inh 4.
CC(=O)Nc1sc(/C(C#N)=C/c2ccc(Cl)c(Cl)c2)nc1-c1ccc(C)cc1 was read as YopH PTP inh -7 and Mtb RmlCD inh 75*.
